Shiga inhibitor = A qHTS for Small Molecule Inhibitors of Shiga Toxin; Vero cells, Shiga toxin protein synthesis inhibition reporter; inhibition, % at 38.7 µM; 9.2% of 290,000 active; AID 2315, 2010; in the data active = inhibition mostly above about 28%, no sharp cut-off; inactive = mostly below about 43%; note: 0% is about no effect
LASV entry inh = qHTS for Inhibitors of binding or entry into cells for Lassa Virus; Lassa virus pseudotype entry inhibition, cell reporter; Potency, µM (doses to about 37.9 µM), for inactives: at the top dose activity change, negative = inhibition, most hits filed as inhibitors; 1.2% of 300,000 active; calls by dose curve; tested in HEK293 cells; note: potency is the fitted concentration of half-maximal effect; % is set by controls: 0 for no effect and ±100 for the full control effect; nearly all actives have a fitted effect of over 50% in size
FMDV antiviral = High Throughput Screening for Foot and Mouth Disease Virus Antivirals; 1.2% of 410,000 active; Potency, µM (top dose mostly 57.9 µM), for inactives: at the highest dose activity change, negative = inhibition, usual class: inhibitors; FMDV antiviral cell-based qHTS; calls by dose curve; tested in HEK293T cells; note: read-out not given here; potency is the fitted concentration of half-maximal effect; % is set by controls: 0 for no effect and ±100 for the full control effect; nearly all actives have a fitted effect of over 45% in size
CHX counter = Cycloheximide Counterscreen for Small Molecule Inhibitors of Shiga Toxin; cell reporter, cycloheximide protein synthesis inhibition counterscreen; max response, %; 12% of 300,000 active; in the data active = max response mostly above about 13%, no sharp cut-off; inactive = mostly below about 14%; note: read at 38.3 µM for the half of the compounds with a filed dose; 0% is about no effect
HCV inhibitor = qHTS Assay for Inhibitors of Hepatitis C Virus (HCV) | 3.4% of 340,000 active | Potency, µM (titrated, usually from 41.8 µM), without a hit: at the top dose activity change, negative = inhibition, hits mostly inhibitors | Huh7.5.1 HCVcc-Cre infection, luciferase reporter, 44 h; active = well fitted inhibition curve with a large enough effect; inconclusive = small, poorly fitted or top-dose-only effect, or another doubt; inactive = no such curve, though single readings can be large or run the other way; note: potency is the fitted concentration of half-maximal effect; % is set by controls: 0 for no effect and ±100 for the full control effect
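Whole-lifecycle infectious HCVcc-Cre system; cells 1,000/well, compound then virus (~0.5 moi) added 4 h after plating, 44 h culture. Luciferase read 15 sec following 15 min substrate incubation, room temp.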
Marburg entry inh = qHTS for inhibitors of binding or entry into cells for Marburg Virus. Marburg virus pseudotyped entry inhibition, cell reporter. Potency, µM (doses to about 37.8 µM), for inactives: at the highest dose activity change, negative = inhibition, actives largely listed as inhibitors. 1.8% of 300,000 active; calls by dose curve; tested in HEK293 cells; note: potency is the fitted concentration of half-maximal effect; % is set by controls: 0 for no effect and ±100 for the full control effect
The depositor's hits bear a star; ? = inconclusive; . = not tested or not shown; ! = not confirmed by another sample; [ ] = remark or other dose. Sampled rows, rich in hits. Any-hit rate of the full collection: about 13%.

SMILES	Shiga inhibitor	LASV entry inh	FMDV antiviral	CHX counter	HCV inhibitor	Marburg entry inh
CCOC(=O)/C(C#N)=C/Nc1ccccc1NS(=O)(=O)c1ccc2c(c1)OCCO2	.	.	11%	.	0%	.
COc1cccc(C=O)c1OC(=O)N1CCOCC1	14	5%[46.1 µM]	-8%	-7	18%	-4%[46.1 µM]
COc1ccc(CNc2ccccc2SC)cc1OC	33	-9%	.	37*	?	-26%
O=S(=O)(NCC(O)c1ccccc1)c1ccc(-c2ccccn2)s1 (stereo not given)	-5	?	8%	-3	?	-1%[46.1 µM]
COC(=O)c1ccc(NC(=S)Nc2ccccc2)cc1	-33	-2%	.	8	-3%	-7%
O=C(c1cc2ccccc2oc1=O)N(Cc1cccc(Cl)c1)C1CCS(=O)(=O)C1 (stereo not given)	.	-16%[46.1 µM]	10%	.	.	-3%[46.1 µM]
COc1ccc(-n2nc3c(c2NC(=O)CCl)CSC3)cc1	13	?	32µM*	12	-32%	?
CC1(c2nnc(Cc3ccccc3)o2)CC(c2ccc(Br)cc2)=NO1 (stereo not given)	.	.	-1%	.	-7%	.
O=C(Nc1ccc(S(=O)(=O)N2CCOCC2)cc1)C1COc2ccccc2O1 (stereo not given)	9	2%	-4%	-2	-28%	3%
O=C(NC(=O)N1CCCc2ccccc21)c1ccccc1	-2	-11%	42%	8	-7%	4%[46.1 µM]
O=C(NCc1ccc(Cl)cc1)C1CCC(=O)N(C2CCCCCC2)C1 (stereo not given)	-11	-7%	?	2	17%	4%
O=C(COc1ccc2c3c(c(=O)oc2c1)CCC3)N1CCN(c2ccc(F)cc2)CC1	-2	.	?	1	?	.
COC(=O)C1CCN(C(=O)C2CC(=O)N(c3ccc(C)c(Cl)c3)C2)CC1 (stereo not given)	.	?	34%	.	9%	20%[46.1 µM]
CCN1CCN(Cc2ccc(NC(=O)c3ccc(C)c(NC(=O)c4cccc5[nH]ccc45)c3)cc2C(F)(F)F)CC1	94*	.	18µM*!	53*	9%	.
c1ccc2c(c1)CCN(C1=Nc3cccc4cccc1c34)C2	49*	?	-11%	35*	?	?
CCOC(=O)N1CCC(Nc2ncnc3c2cnn3-c2ccc(Cl)cc2)CC1	120*	13%	28%	54*	17%	?
Cc1c(CN2CCOc3c(cc(-c4ncc(C(F)(F)F)cc4Cl)cc3OCC3CCCO3)C2)cnn1C (stereo not given)	.	.	4%	.	.	.
Fc1ccccc1-c1nc(NCc2ccco2)c2ccccc2n1	-8	-20%	-29%	-2	-25%	-25%[46.1 µM]
O=C(COc1ccc2c(c1)OCO2)Nc1nncs1	33	7%[46.1 µM]	0%	18*	20%	-4%[46.1 µM]
COc1cccc(-c2nc(N3CCCC3)c3ccccc3n2)c1O	-3	6%	-11%	1	5µM*	-10%[46.1 µM]
Cc1ccc(/C(N)=N/OC(=O)c2ccc3c(c2)OCO3)cc1	98*	?	-1%	74*	?	?
O=C(c1ccc(Cl)c([N+](=O)[O-])c1)N(Cc1ccc(F)cc1)C1CCS(=O)(=O)C1 (stereo not given)	-15	4%	-12%	-2	-16%	-15%
COc1ccc(-c2csc(N)n2)cc1	58*	-21%	41%	37*	?	?
COc1ccc(C(=O)Nc2cc(Cl)ccc2C(=O)O)cc1	20	-8%[46.1 µM]	-2%	6	13%	9%[46.1 µM]
COc1ccc2c(c1OC)C(=O)N(c1ccc(F)cc1)C2	65*	-20%[46.1 µM]	6%	36*	13%	?
CC1CN(CC(O)COC(c2ccc(Cl)cc2)c2ccc(Cl)cc2)CC(C)O1 (stereo not given)	-11	-24%	?	-3	10µM*	?
COc1ccc(CCNc2oc(-c3ccc(OC)c(OC)c3)nc2C#N)cc1	23	-32%	-3%	6	?	24%
Cc1ccc(C23CC4CC(CC(NC(=O)NN)(C4)C2)C3)cc1	-6	.	-14%	5	10%	.
O=c1c(-c2ccc(F)c(F)c2)nc2cncnc2n1Cc1ccccc1Cl	.	.	-29%	.	.	.
CCC(=O)N1CCc2cc(S(=O)(=O)Nc3ccc4c(c3)OCCO4)ccc21	-10	-13%	-13%	-3	2.8µM*	7.9µM*
